tested on: Perkinsus marinus PRA240; test: ATP content (proliferation) relative to DMSO control; higher = more parasite growth (less inhibition); settings: 20 µM; 4 days
Experimental: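 Perkinsus marinus PRA240 trophozoites (2-5x10^6 cells/ml, 100 µl, 96-well) were exposed once to MMV Malaria Box compounds at 20 µM (0.1% DMSO) in triplicate. ATP content (ATPlite bioluminescence) was read at day 4 post-exposure and normalised to DMSO + cells control wells (100% activity). Compounds were identified by joining plate and well to the Malaria Box list.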

Compound	ATP content
Cc1[nH]c(-c2ccc(F)cc2)cc1C(=O)NC1CCN(Cc2ccccc2)CC1	108%
CC1CC(C)CN(C(=O)c2ccc(Cl)cc2Cl)C1 (configuration not stated)	135%
O=C(NC1CCN(Cc2ccccc2)CC1)c1cc(C(=O)NC2CCN(Cc3ccccc3)CC2)cc(C(=O)NC2CCN(Cc3ccccc3)CC2)c1	90.4%
COc1ccc(C(=O)Nc2ccc3nc(N4CCCCC4)cc(C)c3c2)cc1OC	101%
Cc1ccc(OCCCCCCNCCO)c(C)c1	164%
O=C(NCC1Cc2cccc(-c3ccncc3)c2O1)c1csc2c1CCCC2 (configuration not stated)	114%
c1ccc(C2=Nc3ccccc3N=C(c3ccccc3)c3ccccc32)cc1	117%
CCOc1ccc(-c2nc(NC(=O)c3cccc(S(C)(=O)=O)c3)sc2C)cc1	79.8%
CCOc1cc(Br)c(C(C)NC(=O)c2cccc(OC)c2)cc1OCC (configuration not stated)	115%
O=C(Nc1ccc(CN2CCOCC2)cc1)c1ccc(-c2cc(Cl)ccc2Cl)o1	122%
CC1=C(CC(=O)c2cccc([N+](=O)[O-])c2)C(=O)c2ccccc2C1=O	136%
Oc1ccccc1CN1CCC2(CCCN(Cc3ccccc3F)C2)C1 (configuration not stated)	70.1%
Cc1ccc(S(=O)(=O)c2c(COC(=O)c3cccc(C)c3)c(-c3ccccc3)nn2C)cc1	162%
CCn1nc(-c2ccc(C(=O)OC)cc2)nc2c(=O)n(C)c(=O)nc1-2	1.37%
O=C(CCl)NCCOc1ccc(Cl)cc1Cl	99.9%
Cc1ccc(Cn2c(N3CCC(C(=O)NCc4cccs4)CC3)nc3ccccc32)cc1	106%
CCOc1ccccc1NC(=O)CN1CCN(C(=O)c2ccco2)CC1	66.6%
COc1cc2c3cc1Oc1c(OC)c(OC)cc4c1C(Cc1ccc(O)c(c1)Oc1ccc(cc1)CC3N(C)CC2)N(C)CC4 (configuration not stated)	144%
OC1CCCCC1C1(NC(=S)Nc2ccccc2)CCCCC1 (configuration not stated)	127%

Compound	ATP content
CC(NCc1ccccc1)c1cc(Cl)ccc1O (configuration not stated)	85.9%
Cc1ccc(NC(=O)Nc2cccc(Cl)c2)cc1F	85%
CN1CCN(c2c3c(c(C#N)c4nc5ccccc5n24)CCC3)CC1	140%
COc1cc2c(cc1OC)C1=NNC(=O)C1=NC(C)(C)C2	42.2%
Cc1sc(NC(=O)c2ccccc2)c(C(c2cccs2)N2CCN(c3ccccc3)CC2)c1C (configuration not stated)	97.8%
Cc1cc(N2CCN(C3CCCC3)CC2)n2c(nc3ccccc32)c1C#N	161%
COC(=O)c1ccc(Cl)c2c1C1C=CCC1C(c1cccc3ccccc13)N2 (configuration not stated)	106%
COc1ccccc1N1CCN(C(CNS(=O)(=O)c2ccc(Cl)cc2)c2cccnc2)CC1 (configuration not stated)	111%
Oc1c2c(nc3cc(-c4ccccc4)nn13)CCCC2	47.5%
Cc1sc2ncnc(Sc3nc4ccccc4[nH]3)c2c1C	131%
COc1ccc(C=C2SC(Nc3ccc(F)cc3)=NC2=O)c(OC)c1	60.7%
COCCN(C(=O)Cc1cccs1)C(C(=O)NCc1ccc(OC)cc1)c1ccc(C(C)C)cc1 (configuration not stated)	37.2%
COc1cccc(C2(C)Nc3ccccc3-c3nc4ccccc4n32)c1 (configuration not stated)	144%
CC(C)(C)CC(C)(C)NCC(O)COc1ccc2c(c1)CCC2 (configuration not stated)	114%
CCCCCCc1cc2cc(-c3csc(C=Cc4ccccc4)n3)c(=O)oc2cc1O	137%
CCCCN(CCCC)S(=O)(=O)c1ccc(NC(=O)c2ccco2)cc1	43.3%
CCCCCn1c(=N)n(CC(O)COc2cccc(C)c2)c2ccccc21 (configuration not stated)	127%
COc1cccc(NC(=O)Cn2c(C)c(C#N)c3ccccc32)c1	110%

— the supplement of paper PMC4206467
